# A selection: hits, their analogues and other compounds. The true share with any hit is near 2.7%.
# IP6K1 inh = inhibitors of human IP6K1. activity change, % (series mostly up to about 58 µM). hit rate 0.81% among 140,000. IP6K1 kinase, ADP-Glo luminescence, 2 h; stronger effect = lower value; in the data active means activity change below about -25%; further: on the % scale 0 is the no-effect control and ±100 the full control effect
#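 ADP-Glo luminescence measures ADP made by human IP6K1 during a 2 h RT reaction with ATP/IP6 (mix at 1.3 mM/130 uM); top library doses 57.5 and 19.1 uM final.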
# KDM5B inhibitor = inhibitors of human KDM5B histone demethylase | Q9UGL1 | KDM5B demethylase, FDH-coupled NADH fluorescence (FDH is formaldehyde dehydrogenase) | Potency, µM (highest dose often 57.7 µM), most hits filed as inhibitors | hit rate 2.6% among 220,000; active means well fitted inhibition curve with a large enough effect; inconclusive means small, poorly fitted or top-dose-only effect; inactive means no such curve, though single readings can be large or run the other way; further: potency means the concentration at half of the fitted maximal effect; 0% is about no effect; nearly all actives have a fitted effect of over 70% in size
# Target sequence (Q9UGL1 whole entry, looked up): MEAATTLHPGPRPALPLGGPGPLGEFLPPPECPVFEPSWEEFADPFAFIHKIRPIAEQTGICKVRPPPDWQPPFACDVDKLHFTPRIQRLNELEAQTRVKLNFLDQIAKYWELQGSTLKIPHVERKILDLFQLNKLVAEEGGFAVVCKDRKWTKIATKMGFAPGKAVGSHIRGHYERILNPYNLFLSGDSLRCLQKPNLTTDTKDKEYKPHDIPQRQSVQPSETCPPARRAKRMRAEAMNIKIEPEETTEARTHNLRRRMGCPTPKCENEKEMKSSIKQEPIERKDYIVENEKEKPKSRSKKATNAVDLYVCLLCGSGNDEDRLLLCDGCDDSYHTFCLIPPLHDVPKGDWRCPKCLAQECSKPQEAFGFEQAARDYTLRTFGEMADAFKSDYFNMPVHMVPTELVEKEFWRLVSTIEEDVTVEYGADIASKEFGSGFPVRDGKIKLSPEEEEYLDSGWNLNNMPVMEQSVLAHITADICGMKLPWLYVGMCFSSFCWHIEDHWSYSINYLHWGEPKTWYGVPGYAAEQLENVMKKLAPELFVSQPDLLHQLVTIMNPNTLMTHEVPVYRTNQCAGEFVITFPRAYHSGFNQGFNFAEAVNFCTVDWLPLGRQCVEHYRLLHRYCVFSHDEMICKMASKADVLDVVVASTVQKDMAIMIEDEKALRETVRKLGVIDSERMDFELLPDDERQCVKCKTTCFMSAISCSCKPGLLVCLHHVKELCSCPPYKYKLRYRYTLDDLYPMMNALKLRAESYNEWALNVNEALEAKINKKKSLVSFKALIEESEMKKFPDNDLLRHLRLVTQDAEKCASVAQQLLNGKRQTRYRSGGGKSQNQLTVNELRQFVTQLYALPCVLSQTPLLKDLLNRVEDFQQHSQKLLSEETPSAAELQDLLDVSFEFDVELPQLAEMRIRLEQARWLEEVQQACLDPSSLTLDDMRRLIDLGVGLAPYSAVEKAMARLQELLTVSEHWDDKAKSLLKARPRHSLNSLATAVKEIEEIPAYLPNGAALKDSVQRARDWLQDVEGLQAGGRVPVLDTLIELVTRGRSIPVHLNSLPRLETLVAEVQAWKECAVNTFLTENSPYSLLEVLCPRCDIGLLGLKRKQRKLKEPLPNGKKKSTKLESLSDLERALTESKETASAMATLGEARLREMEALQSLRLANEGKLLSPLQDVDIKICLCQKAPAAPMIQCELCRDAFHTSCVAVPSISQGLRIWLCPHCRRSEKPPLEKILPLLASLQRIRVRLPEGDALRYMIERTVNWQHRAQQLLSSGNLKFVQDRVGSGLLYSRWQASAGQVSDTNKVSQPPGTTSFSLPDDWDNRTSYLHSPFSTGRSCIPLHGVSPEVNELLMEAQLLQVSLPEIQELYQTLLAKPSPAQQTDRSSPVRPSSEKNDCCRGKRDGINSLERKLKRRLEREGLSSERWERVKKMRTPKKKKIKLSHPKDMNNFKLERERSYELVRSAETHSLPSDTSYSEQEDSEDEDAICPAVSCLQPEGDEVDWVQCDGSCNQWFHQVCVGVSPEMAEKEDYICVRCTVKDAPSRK
#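 Coupled FDH/NAD⁺ fluorescence readout. KDM5BΔAP 200 nM final; compound titration, 10 min RT preincubation; substrate mix 12.5 µM H3K4me3, 25 µM 2-OG, 50 µM Fe(II), 100 µM ascorbate, 0.25 mM NAD⁺, 0.25 U/mL FDH; ΔRFU over 30 min.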
# An asterisk follows results filed as active; i = inactive; u = inconclusive; x = not tested or not shown.
SMILES,IP6K1 inh,KDM5B inhibitor
Oc1c(Cl)cc(Cl)cc1C=Nc1cccc(C(F)(F)F)c1,x,i
COc1ccc(Nc2ccnc(N3CCN(C(=O)Cc4ccc(F)cc4)CC3)n2)cc1,1,x
COc1cc(OC)cc(-c2onc(C)c2C(=O)NC2Cc3ccccc3C2)c1,2,i
COc1cc(-c2onc(C)c2C(=O)NCCCCc2ccccc2)cc(OC)c1OC,-4,25µM*
Cc1ccccc1Nc1nc(NC2CCCCCC2)nc2c1cnn2-c1ccccc1,x,i
COc1ccc(OCC2(C)COc3ccc(C(=O)NCCc4ccccc4)cc3N2)cc1 (stereo not given),4,32µM*
Cc1cc2c(c(=O)n1CCN(C)C)C(c1cccc(Br)c1)C(C#N)=C(N)O2 (stereo not given),x,i
O=C(CN1C(=O)S/C(=C\c2ccccc2Cl)C1=O)Nc1ccc2oc(=O)ccc2c1,x,i
Cc1ccc([S+](=O)([O-])N2CCCC2C(=O)N2CCC(N3Cc4ccccc4C3=O)CC2)cc1 (stereo not given),17,x
COc1ccc(-c2cc(C(=O)NCC(F)(F)F)c3c(C4CCNC4)nn(C)c3n2)cc1 (stereo not given),-2,u
CCCN(CC#N)CC(=O)NC(=O)NC(C)(C)C,x,i
COc1ccc(-c2nnc3ccc(NCCc4ccccn4)nn23)nc1,-10,40µM*
CC(C)OCCNc1nccc(C2(c3ccccc3Cl)CCNCC2)n1,-16,u
c1cncc(CN2CCC[C@H]2c2nc(-c3ccnc(N4CCCC4)c3)no2)c1,9,35µM*
COC(=O)[C@@H]1Cc2c([nH]c3ccccc23)[C@H]2C[C@@H](NCc3cccnc3)C[C@@H](c3ccc(F)c(F)c3)N21,-1,25µM*
O=C([C@@H]1C[C@H](Oc2ccccc2)CN1C(=O)c1cc2ccccc2[nH]1)N1CCOCC1,-4,u
Cc1ccc(-c2cc3c(=O)n(CCNC(=O)c4ccc5cc[nH]c5c4)ccn3n2)cc1C,-5,35µM*
COCCOc1ncccc1-c1noc([C@@H]2CCCN2Cc2ncc[nH]2)n1,0,i
OC[C@@H]1O[C@H](CNCc2cccc(Cl)c2)[C@H](N2CCN(c3ccccn3)CC2)[C@@H]1O,8,25µM*
COc1ccc(-c2cc(N3CCC(NC(=O)c4ccc5cc[nH]c5c4)CC3)n[nH]2)cc1,24,28µM*
O=S(=O)(CCN1CCN(c2ccccc2)CC1)c1ccccc1,x,i
COc1ccc(C)cc1-n1nnc(-c2nc(-c3cccs3)no2)c1N,x,i
CSc1ccccc1-c1nc(-c2ccncc2)no1,x,i
CCOC(=O)[C@H]1[C@@H](O)C(=O)NC12CCN(C(=O)OCC(C)C)CC2,1,x
CC1(CCCCc2ccccc2)COc2ccc(C(=O)N3CC(O)C3)cc2N1 (stereo not given),9,u
SMILES,IP6K1 inh,KDM5B inhibitor
COCCNC(=O)Cn1nc(C)c2sc(-c3ccccc3)nc2c1=O,14,28µM*
COc1cc2c(cc1C(C)=O)C1CCC3(C)C(OC(C)=O)CCC3C1CC2 (stereo not given),x,i
O=C(NC1CCN(c2nc3ncccc3o2)CC1)C1CC1,-3,28µM*
COc1ccc(-c2noc([C@@H]3CCCN3C(=O)c3ccc(N(C)C)cc3)n2)cc1OC,-4,u
COc1ccc(OCC2(C)COc3ccc(C(=O)NCC(C)C)cc3N2)cc1 (stereo not given),-1,25µM*
COc1ccc(C(=O)N2CCC[C@H]2c2nc(-c3ccc(OC)c(OC)c3)no2)c(C)c1,4,28µM*
CCOc1ccc(-c2[nH]ncc2-c2ccc(OC)cc2)c(O)c1,x,i
OC1(CN2CCCCC2)CCN(c2cccc(C(F)(F)F)n2)C1 (stereo not given),-4,28µM*
CN1CCC(NC(=O)C2(C)CCc3cnc(N4CCOCC4)nc32)CC1 (stereo not given),9,35µM*
Cc1cc(C)cc(NC(=O)CN(C)S(=O)(=O)c2ccc3[nH]c4c(c3c2)CCCC4)c1,16,u
O=C(Oc1ccc(F)cc1)c1nc(SCc2ccccc2F)ncc1Cl,-16,u
O=C(NC1CCN(Cc2cccc(-c3cccs3)c2)CC1)c1ccccc1Cl,-4,x
O=C(NCCN1CCOCC1)c1ccc(CN2CC(=O)N3CCCCC3C2=O)cc1 (stereo not given),x,i
COC(=O)c1cccc(NC(=O)Cc2cc(C(C)=O)ccc2OC)c1,x,i
CN1C(=O)c2cccn2CC1CNC(=O)c1cc(-c2ccccc2)n[nH]1 (stereo not given),13,i
CCOc1ccc(C2Cn3nnc(-c4nc(-c5cccc(Cl)c5)no4)c3CO2)cc1 (stereo not given),-1,i
CC(C)c1ccc(NC(=O)/C=C/c2c(F)cccc2Cl)cc1,x,i
COCCNC(=O)c1ccc2c(c1)N(C)C(CC(=O)NCc1ccncc1)CO2 (stereo not given),-2,u
CN(C)C[C@@H]1CN(S(C)(=O)=O)C[C@H]1NC(=O)CCc1ccccc1,1,i
CN(CCc1ccccn1)c1ccc(-c2nc(COc3ccccc3)no2)cn1,11,28µM*
O=C(NCc1ccc(F)cc1)c1nc(-c2ccccc2)c2cnccn12,-2,79µM*
Cc1oc(-c2cccs2)nc1CN1CCCC(c2ccn[nH]2)C1 (stereo not given),3,28µM*
S=C(NCc1cccnc1)Nc1ccc(Br)cc1Cl,x,i
COc1ccccc1C(=O)NCCn1ccn2nc(-c3ccc(C)c(C)c3)cc2c1=O,-14,28µM*
Cc1coc2c1c(C)cc1oc(=O)c(CC(=O)NCCc3ccc(Cl)cc3)c(C)c12,-7,i
SMILES,IP6K1 inh,KDM5B inhibitor
COC(=O)CNC(=O)c1nc(-c2cccnc2)c2ccccn12,11,i
O=C1COc2ccc(-c3ccccc3)nc2CN1Cc1ccccc1,-10,i
Cc1ccc(N)c(OCC(F)F)c1,x,i
COc1ccc(CCCN)cc1,x,i
Cc1cc(C)c(NC(=O)c2ccc(CSc3ccc(Cl)cc3)cc2)c(C)c1,x,i
COc1ccccc1-c1ccc(CN2CCC(NC(=O)Cc3ccccc3)C2)cc1 (stereo not given),29,x
COc1cccc(NC(=O)c2ccc3c(c2)NC(C)(COc2cccnc2)CO3)c1 (stereo not given),-9,u
COCCNC(=O)c1ccc2c(c1)N(C)C(CC(=O)N(C)C(C)C)CO2 (stereo not given),-10,28µM*
CC(C)(C)c1nc(C(=O)NCc2ccc(F)cc2)n2ccncc12,-8,100µM*
COc1ccc(-c2ccnc3nc(CC(C)C)nn23)cc1OC,2,28µM*
Cc1ccc(C(=O)N2CCCC3(C2)C(=NC2CCCC2)NC(=O)N3c2cccnc2)cc1 (stereo not given),-9,i
COc1cc(F)ccc1-c1cc(C(=O)NCc2cccnc2)c2c(c1)N(C)CCO2,10,28µM*
FC(F)(F)c1cccc(-c2noc(-c3ccc(NCCN4CCOCC4)nc3)n2)c1,14,u
CN(C)C(=O)c1ccc2c(c1)NC(C)(CCCCc1ccccc1)CO2 (stereo not given),-9,i
CC(C)CC(=O)NCC1CC2c3ccccc3C1c1ccccc12 (stereo not given),x,i

# Assay outcomes as filed in PubChem BioAssay.
